PubChem BioAssay AID1159580 (chemical genetic matrix, 2015)
Where “and” joins values, the source holds several entries; their conditions need not be identical. Identical values can stand only once. Out of some 5,500 compounds screened, about 2,000 (36%) were called active. Inconclusive results (about 18%) are left out. No stated cut-off is given here; in the data, active means normalized growth mostly below about 0.91 (no sharp cut-off); inconclusive means no clear call, values can overlap the other calls; inactive means mostly above about 0.92. The list shows a part of the results.

Test: chemical genetic growth profiling, strain panel (AID 1159580);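 further: tested at 20 µM; growth read once vehicle control cultures reached saturation at 30 °C; 1 = growth at the plate median or of vehicle wells; lower values mean less growth of the strain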
Settings: S. cerevisiae deletion strains, growth OD

Measured: normalized growth

O=C(O)CCCCC1CCSS1 (configuration not stated)
active: locus YHR079C, strain IRE1, hits give low values 0.383 | locus YJR066W, strain TOR1, hits give low values 0.812
inactive: locus YAL013W, strain DEP1, hits give low values 0.97 | locus YAL021C, strain ccr4, hits give low values 1 | locus YAL026C, strain drs2, hits give low values 0.94 | locus YAL030W, strain snc1, hits give low values 0.974 | locus YBL061C, strain skt5, hits give low values 0.979 | locus YBR009C, strain hhf1, hits give low values 0.933 | locus YBR021W, strain FUR4, hits give low values 0.987 | locus YBR023C, strain chs3, hits give low values 0.977 | locus YBR171W, strain sec66, hits give low values 0.934 | locus YBR229C, strain ROT2, hits give low values 0.953 | locus YBR231C, strain swc5, hits give low values 0.979 | locus YBR279W, strain paf1, hits give low values 0.978 | locus YCL011C, strain gbp2, hits give low values 0.959 | locus YCL016C, strain dcc1, hits give low values 0.983 | locus YCL029C, strain bik1, hits give low values 0.993 | locus YCL061C, strain MRC1, hits give low values 0.956 | locus YCL069W, strain vba3, hits give low values 0.973 | locus YCR088W, strain abp1, hits give low values 0.978 | locus YDL005C, strain med2, hits give low values 1.02 | locus YDL035C, strain GPR1, hits give low values 0.98 | locus YDL040C, strain nat1, hits give low values 0.976 | locus YDL074C, strain BRE1, hits give low values 0.99 | locus YDL101C, strain DUN1, hits give low values 0.978 | locus YDL134C, strain PPH21, hits give low values 0.974 | locus YDL185W, strain tfp1, hits give low values 0.942 | locus YDL192W, strain arf1, hits give low values 0.979 | locus YDR001C, strain nth1, hits give low values 0.971 | locus YDR069C, strain doa4, hits give low values 0.982 | locus YDR101C, strain arx1, hits give low values 0.996 | locus YDR137W, strain rgp1, hits give low values 0.883 | locus YDR150W, strain NUM1, hits give low values 0.958 | locus YDR159W, strain sac3, hits give low values 0.984 | locus YDR162C, strain NBP2, hits give low values 0.938 | locus YDR195W, strain ref2 0.994 | locus YDR297W, strain sur2, hits give low values 0.975 | locus YDR318W, strain mcm21, hits give low values 0.992 | locus YDR334W, strain swr1, hits give low values 0.978 | locus YDR335W, strain msn5, hits give low values 0.97 | locus YDR388W, hits give low values 0.985 | locus YDR392W, strain spt3, hits give low values 0.888 | locus YDR502C, strain sam2, hits give low values 0.975 | locus YEL003W, strain gim4, hits give low values 0.961 | locus YEL037C, strain rad23, hits give low values 0.976 | locus YEL061C, strain CIN8 (second series), hits give low values 0.968 | locus YEL061C, strain CIN8, hits give low values 0.975 | locus YER015W, strain faa2, hits give low values 0.985 | locus YER016W, strain bim1, hits give low values 0.983 | locus YER110C, hits give low values 0.961 | locus YER111C, strain swi4, hits give low values 0.963 | locus YER155C, strain BEM2 (second series), hits give low values 0.922 | locus YER155C, strain BEM2, hits give low values 0.989 | locus YER167W, strain BCK2, hits give low values 0.981 | locus YFR010W, strain ubp6, hits give low values 0.962 | locus YGL078C, strain dbp3, hits give low values 0.981 | locus YGL086W, strain mad1, hits give low values 0.97 | locus YGL167C, strain pmr1, hits give low values 0.95 | locus YGL173C, strain kem1, hits give low values 0.973 | locus YGL227W, strain vid30, hits give low values 0.965 | locus YGL240W, strain doc1, hits give low values 0.956 | locus YGL248W, strain PDE1, hits give low values 0.981 | locus YGL253W, strain hxk2, hits give low values 0.992 | locus YGR078C, strain PAC10, hits give low values 0.999 | locus YGR135W, strain pre9, hits give low values 0.982 | locus YGR229C, strain SMI1, hits give low values 1.01 | locus YGR252W, strain gcn5, hits give low values 0.873 | locus YHR013C, strain ard1, hits give low values 0.935 | locus YHR027C, strain rpn1, hits give low values 0.987 | locus YHR030C, strain SLT2, hits give low values 0.98 and 0.943 | locus YHR079C, strain IRE1 (second series), hits give low values 0.984 | locus YHR094C, strain hxt1, hits give low values 0.981 | locus YHR129C, strain ARP1, hits give low values 0.997 | locus YHR142W, strain chs7, hits give low values 1.02 | locus YHR200W, strain rpn10, hits give low values 0.991 | locus YIL066C, strain RNR3, hits give low values 0.985 | locus YIL073C, strain SPO22, hits give low values 0.978 | locus YIL125W, strain kgd1, hits give low values 0.99 | locus YIR030C, strain dcg1, hits give low values 0.978 | locus YJL092W, strain hpr5, hits give low values 0.972 | locus YJL095W, strain BCK1 (second series), hits give low values 0.975 | locus YJL095W, strain BCK1, hits give low values 1.03 and 0.902 | locus YJL115W, strain asf1, hits give low values 0.978 | locus YJL129C, strain trk1, hits give low values 0.91 | locus YJL134W, strain LCB3, hits give low values 0.977 | locus YJL154C, strain vps35, hits give low values 0.975 | locus YJL164C, strain tpk1, hits give low values 0.967 | locus YJL166W, strain qcr8, hits give low values 0.976 | locus YJL168C, strain set2, hits give low values 0.992 | locus YJL187C, strain SWE1 (second series), hits give low values 0.992 | locus YJL187C, strain SWE1, hits give low values 0.973 | locus YJR043C, strain POL32, hits give low values 1.01
